An excerpt weighted towards active compounds, which were near 18% of everything screened.
Gal4-VP16 FLuc: VP16 counterscreen qHTS for inhibitors of ROR gamma transcriptional activity. Drosophila S2 Gal4-VP16 UAS-luciferase, luminescence, 20 h. Potency, µM (series often up to 53.6 µM), inactives show at the top dose activity, negative = inhibition, hits mostly inhibitors. hit rate 3.5% among 310,000. AID 2546, 2010;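 note: Gal4-VP16 expression switched on by copper sulfate through the metallothionein promoter; potency is the fitted concentration of half-maximal effect; nearly all actives have a fitted effect of over 50% in size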
DT40 TDP1 no CPT: qHTS for Inhibitors of human tyrosyl-DNA phosphodiesterase 1 (TDP1): qHTS in cells in absence of CPT; Potency, µM (series often up to 46.2 µM), without a hit: at the highest dose activity change, negative = growth inhibition, usual class: inhibitors; DT40 Tdp1-/- hTDP1 cells, no CPT, ATP luminescence, 48 h; hit rate 15% among 420,000; AID 686978, 2013; note: potency is the fitted concentration of half-maximal effect; nearly all actives have a fitted effect of over 55% in size
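Chicken DT40 Tdp1-/- cells complemented with human TDP1, screened without camptothecin (DMSO vehicle only), 400 cells/well. Compounds pin-transferred, cells incubated at 37 °C for at least 48 hr. Growth read as ATP-dependent luminescence (CellTiter-Glo, 30 min at RT).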
LDHA inh: qHTS assay for inhibitors of human lactate dehydrogenase | L-lactate dehydrogenase A chain (Homo sapiens), P00338 | purified LDHA, NADH/diaphorase-resazurin fluorescence; hits give low values | activity change, % (values are at about 110 or 230 µM) | hit rate 0.15% among 480,000 | AID 1347041, 2019; in the data active = activity change below about -30%; inconclusive = mostly about -25% to -30%;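 note: plate controls were DMSO wells for no effect and wells without enzyme for full effect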
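Human LDH5 (2 nM) was incubated with 0.06 mM NADH and 0.2 mM pyruvate for 5 min at room temperature in Tris pH 7.4. Remaining NADH was coupled through diaphorase/resazurin, and resorufin fluorescence was read at 0 and 20 min.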
RORgamma inh: qHTS for inhibitors of ROR gamma transcriptional activity; Nuclear receptor ROR-gamma (Mus musculus), P51450; Drosophila S2 Gal4-RORgamma UAS-luciferase reporter, 20 h; Potency, µM (highest dose often 53.6 µM), inactives show top-dose activity change, negative = inhibition, hits mostly inhibitors; hit rate 5.4% among 310,000; note: potency is the fitted concentration of half-maximal effect; nearly all actives have a fitted effect of over 60% in size
Target sequence (P51450 whole entry, looked up, the tested form may be a part): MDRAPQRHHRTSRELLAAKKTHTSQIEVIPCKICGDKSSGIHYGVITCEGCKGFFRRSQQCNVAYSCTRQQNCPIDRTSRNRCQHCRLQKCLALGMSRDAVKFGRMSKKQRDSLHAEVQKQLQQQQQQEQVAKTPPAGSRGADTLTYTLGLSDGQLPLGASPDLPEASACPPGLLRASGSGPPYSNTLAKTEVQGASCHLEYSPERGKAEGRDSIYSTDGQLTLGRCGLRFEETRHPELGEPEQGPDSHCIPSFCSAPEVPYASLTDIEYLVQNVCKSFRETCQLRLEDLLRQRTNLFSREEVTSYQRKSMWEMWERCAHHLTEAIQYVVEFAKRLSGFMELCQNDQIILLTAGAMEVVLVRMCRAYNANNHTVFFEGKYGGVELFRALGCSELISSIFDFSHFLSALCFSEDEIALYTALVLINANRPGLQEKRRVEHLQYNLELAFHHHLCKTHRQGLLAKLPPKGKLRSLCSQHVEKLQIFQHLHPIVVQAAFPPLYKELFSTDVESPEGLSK
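Compounds are pin-transferred onto Drosophila Schneider cells expressing a copper-inducible Gal4–ROR gamma transactivation domain fusion. After 1 hr, copper sulfate is added to 700 uM final; luciferase is read 20 hr later.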
DT40 TDP1 CPT: qHTS for Inhibitors of human tyrosyl-DNA phosphodiesterase 1 (TDP1): qHTS in cells in presence of CPT; AID 686979, 2013; chicken DT40 Tdp1-/-;hTDP1 cells + 20 nM CPT, ATP luminescence, 48 h; Potency, µM (series often up to 46.2 µM), for inactives: at the top dose activity change, negative = growth inhibition, usual class: inhibitors; hit rate 12% among 420,000; note: potency is the fitted concentration of half-maximal effect; nearly all actives have a fitted effect of over 55% in size
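Chicken DT40 Tdp1-/- cells stably complemented with human TDP1 were seeded at 400 cells/well in medium containing 20 nM camptothecin, exposed to pin-transferred compounds, and grown at 37 °C for at least 48 hr. Viability was read as ATP luminescence.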
IL1B secr inh: qHTS for Inhibitors of Inflammasome Signaling: IL-1-beta AlphaLISA Primary Screen; hit rate 4.7% among 360,000; activity change, % at 57.5 µM; THP-1 LPS/ATP IL-1B secretion, AlphaLISA, 16 h; hits give low values; in the data active = activity change below about -50%; inconclusive = mostly about -30% to -49%
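THP-1 cells pretreated 1 hr with compounds (up to 57.5 uM final), then stimulated with LPS (250 ng/mL final) plus ATP (1.25 mM final); secreted IL-1B measured by AlphaLISA after 16 hr, decreased signal indicating inhibition.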
Numbers without * were called inactive; ? = inconclusive; / = not tested or not shown. Unless noted, calls come from the whole dose curve; as a rule, active = well fitted curve in the direction sought with a large enough effect; inconclusive = small, poorly fitted or top-dose-only effect, or another doubt; inactive = no such curve, though single readings can be large; an effect the other way counts as inactive or inconclusive. Unless noted, % is set by controls: 0 for no effect and ±100 for the full control effect.

SMILES	Gal4-VP16 FLuc	DT40 TDP1 no CPT	LDHA inh	RORgamma inh	DT40 TDP1 CPT	IL1B secr inh
Cc1c(C#N)c(N=CN(C)C)c(C(=O)c2ccc(Br)cc2)n1-c1ccccc1	-5.4%	-28.5%	4.0	14.6%	-15.8%	-7.2
O=c1[nH][nH]cc1C=Nc1ccc(Cl)cc1Cl	-7.0%	20.1%	-0.3	-1.7%	-2.4%	30.2
Cc1ccc(CSc2ccc3nnc(CCNS(=O)(=O)c4ccc(C)cc4)n3n2)cc1	/	?	-11.7	/	16.4µM*	/
CCN(CC)Cc1c(O)c(Cl)cc2c3c(c(=O)oc12)CCCC3	-0.9%	?	18.4	-21.1%	?	12.1
COc1ccc(S(=O)(=O)N2CCCCC2)cc1NC(=O)CNc1ccccc1C(C)=O	/	?	-4.0	/	23.1µM*	19.2
Cc1cccc(N2CCN(C(=O)COCc3cc(-c4ccc(F)cc4)on3)CC2)c1C	/	/	-3.3	/	/	/
Cc1cccc(Cn2c(N3CCN(Cc4ccccc4)CC3)nc3c2c(=O)[nH]c(=O)n3C)c1	/	/	-11.1	/	/	/
CC1=NN(C(N)=S)C(=O)C1N=Nc1ccccc1C (stereo not given)	0.0447µM*	1.64µM*	-0.3	0.1µM*	1.64µM*	-7.1
O=C(NCC1CCCO1)c1ccc(NC(=O)c2ccc(Br)cc2)cc1 (stereo not given)	/	?	-4.4	/	-9.6%	/
CCOc1ccc(C(=O)Nc2cc3c(cc2N2CCCC2)n(CC)c(=O)n3CC)cc1OCC	-4.3%	?	8.0	-31.7%	?	15.0
CN(C)CCCN(C(=O)c1ccc(S(=O)(=O)N2CCc3ccccc3C2)cc1)c1nc2c(F)cc(F)cc2s1	/	?	-2.6	/	?	?
Cc1nc2ccccc2c2oc(C(=O)NCCN3CCCCC3C)cc12 (stereo not given)	0.9%	16.4µM*	0.0	-18.2%	?	-25.1
Cc1ccccc1C(=O)NC(=S)Nc1ccc(S(=O)(=O)N(C)c2ccccc2)cc1	?	23.1µM*	-10.0	11.2µM*	23.1µM*	-2.4
O=C1CCC[C@@H]2C=C[C@H](c3ccc(Br)cc3)[C@H]3CCN1[C@@H]32	/	18.4µM*	-6.5	/	?	-4.3
OC(COc1ccc(OCC(O)CN2CCCCCC2)cc1)CN1CCCCCC1 (stereo not given)	-11.5%	?	-4.6	6.6%	-20.0%	?
CCN(CC)C(=O)c1[nH]cnc1C(=O)NCC(=O)OC(C)(C)C	2.5%	-10.2%	-4.7	1.2%	0.4%	6.6
C/C(=N/Nc1ccc(S(N)(=O)=O)cc1[N+](=O)[O-])c1ccc(Cl)cc1Cl	/	/	3.5	/	/	/
COc1cc(C#N)cc(Cl)c1O	/	/	-4.6	/	/	/
C[C@@H]1CCCCO[C@@H](CN(C)S(=O)(=O)c2cccs2)[C@@H](C)CN([C@H](C)CO)C(=O)c2cc(NS(=O)(=O)c3ccccc3)ccc2O1	/	8.2µM*	-14.5	/	16.4µM*	?
NC(=O)C1CCN(C(=O)CCc2c[nH]c3ccccc23)CC1	/	/	-1.5	/	/	/
O=C(Nc1ccc(Oc2cccnc2)cc1)C1CCN(Cc2cc(Cl)ccc2O)CC1	?	13µM*	-2.9	24.0%	8.2µM*	-4.5
CNC(=S)N/N=C/c1cn(CCOc2ccc(OC)cc2)c2ccccc12	3.16µM*	7.31µM*	-3.9	2.24µM*	8.2µM*	-22.1
Cc1ccc(S(=O)(=O)Nc2cccc3ccc(C)nc23)cc1	?	/	/	3.16µM*	/	/
COc1ccc(OC)c(CCNC(=O)c2cc3c(=O)n(C)c4ccccc4c3n2C)c1	/	23.1µM*	2.5	/	?	/
CCCCCCCCCCCCCCCC(=O)OCC1OC(n2ccc(N)nc2=O)C(O)C1O (stereo not given)	/	0.651µM*	-3.8	/	0.517µM*	0.0
SMILES	Gal4-VP16 FLuc	DT40 TDP1 no CPT	LDHA inh	RORgamma inh	DT40 TDP1 CPT	IL1B secr inh
CC(C)c1ccc(NC(=O)CNS(=O)(=O)c2ccc(F)cc2)cc1	-12.0%	11.6µM*	-6.2	?	16.4µM*	38.4
Cc1ccc2c(c1)N(CC(=O)c1cn(C)c3ccccc13)C(=O)CO2	/	/	-2.1	/	/	/
COCc1cc(C)nc2sc3c(c12)NCN(c1ccccc1C)C3=O	/	/	-2.3	/	/	/
C#Cc1ccc(NC(=O)C2(C)CCN2C(=O)CC(c2ccccc2)c2ccccc2)cc1 (stereo not given)	/	?	-0.3	/	16.4µM*	8.4
CN(C)c1ccc(/C=C2\c3ccccc3C(=O)N2c2ccccc2)cn1	/	-19.9%	5.9	/	9.2µM*	25.2
CCC(=O)NCc1ccc(-c2nc3ccccc3s2)cc1	/	/	-31.2*	/	/	/
CC(C)(C)c1ccc(OCC(=O)NNC(=S)NC(=O)c2ccccc2[N+](=O)[O-])c(Br)c1	15.8µM*	16.4µM*	-1.2	11.2µM*	23.1µM*	-10.0
